# The source made the active and inactive calls.
# Key:
# [1] = small molecules captured by biotinylated probe aFSTL3 – biochemical, small-molecule microarray, fluorescence 635/667, stem cell growth factor project, primary screen (AID 1064); details: higher = more signal;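 further: measures binding of the biotinylated anti-FSTL3 antibody to printed compounds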
# [2] = binders from COS7 lysate, DM2A8 probe, primary screen, torsin A project, cell lysate, small-molecule microarray, fluorescence 635/667 (AID 1065); details: higher = more signal, COS7 lysate expressing mutant human TOR1A
# [3] = small molecules captured by biotinylated probe aFGF2 – biochemical, small-molecule microarray, fluorescence 635/667, stem cell growth factor project, primary screen (AID 1067); details: higher = more signal;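 further: measures binding of biotinylated aFGF2 protein to printed compounds on slides; z-score merges feature fluorescence and signal-to-noise across triplicate slides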
# [4] = small molecules captured by biotinylated probe aFGF10 – biochemical, small-molecule microarray, fluorescence 635/667, stem cell growth factor project, primary screen (AID 1071); details: higher = more signal;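 further: score merges 667 nm spot intensity and signal to noise from triplicate slides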
# [5] = target: Neurogenic locus notch homolog protein 2 (Homo sapiens) (UniProt Q04721); experiment: small molecules binding Notch2 protein – biochemical, small-molecule microarray, 635 nm fluorescence, stem cell growth factors, primary screen (AID 1073); details: higher = more signal
# [6] = target: Pro-neuregulin-1, membrane-bound isoform (Homo sapiens) (UniProt Q02297); experiment: small molecules binding neuregulin-1 protein – biochemical, small-molecule microarray, fluorescence 635/667, psychiatric disease protein project, primary screen (AID 1075); details: NRG1 binding, 635 nm fluorescence, higher = more signal;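 further: score combines 667 nm spot fluorescence with signal to noise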
# [7] = test system: Neuregulin-1 EGF-like domain; experiment: small molecules binding NRG1 EGF domain – biochemical, small-molecule microarray, 635 nm fluorescence, primary screen (AID 1081); details: higher = more signal;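 further: binding of the protein to compounds printed on small-molecule microarray slides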
# [8] = FRG1 expression reporter modulators in myotubes – cell-based, C2C12 myotubes, firefly/Renilla luciferase, luminescence, FRG1 inhibition for FSHD, primary screen (AID 1084); details: FRG1 promoter luciferase, higher = more signal, called active from +8 up or from −8 down
# [9] = small molecules captured by biotinylated probe aFST – biochemical, small-molecule microarray, fluorescence 635/667, stem cell growth factor project, primary screen (AID 1086); details: higher = more signal;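 further: score merges 667 nm fluorescence with signal-to-noise of each printed compound spot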
# [10] = binders of probe aHhip on microarray, primary screen, stem cell growth factor project, biochemical, small-molecule microarray, fluorescence 635/667 (AID 1087); details: higher = more signal;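 further: score merges spot fluorescence at 667nm with spot signal to noise ratio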
# [11] = test system: PRMT1 (protein arginine N-methyltransferase 1); experiment: small molecules binding arginine methyltransferase PRMT1 – biochemical, small-molecule microarray, 635 nm fluorescence, primary screen (AID 1088); details: higher = more signal;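 further: binding of Prmt1 protein to compounds spotted on small-molecule microarray slides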
# [12] = growth effects on S. cerevisiae YJM789 – YJM789 clinical isolate, OD600, 24 h, basal, primary screen (AID 1089); details: higher = more signal, called active from +8 up or from −8 down;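 further: growth of clinical yeast isolate S. cerevisiae YJM 789 seeded 1000 cells per well; test concentration not given here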
# [13] = S. pombe growth modifiers, basal conditions – strain 972, OD600, 24 h, no modulator, primary screen (AID 1090);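 further: basal condition with compound alone and no growth modifier present; test concentration not given here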; details: S. pombe 972 growth, higher = more signal, called active from +8 up or from −8 down
# [14] = budding yeast growth modifiers under rapamycin – strain BY4716, OD600, 96 h, primary screen (AID 1091); further: test concentration not given here; details: S. cerevisiae BY4716 + rapamycin, higher = more signal, called active from +8 up or from −8 down
# [15] = target: Torsin-1A-interacting protein 2 (Homo sapiens) (UniProt Q8NFQ8); experiment: small molecules binding lysate-expressed LULL1 – cell lysate, human LULL1 lysate, 635/667 nm fluorescence, primary screen (AID 1092); details: small-molecule microarray, hLULL1 lysate binding, 635 nm fluorescence; higher = more signal;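 further: probe is lysate of COS7 cells overexpressing human LULL1; score merges per-feature 667 nm fluorescence with signal-to-noise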
# [16] = optical density change of DRC41 E. coli – strain DRC41, OD650, 24 h, E. coli filamentation project, primary screen (AID 1093);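 further: MC1000 strain lacking acrAB efflux and sulA so SOS filamentation is blocked; test concentration not given here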; details: E. coli DRC41 growth, higher = more signal, called active from +8 up or from −8 down
# [17] = probe aLefty2 binding to arrayed compounds – biochemical, biotinylated probe, 635/667 nm fluorescence, primary screen (AID 1094); details: small-molecule microarray, higher = more signal;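 further: score merges spot fluorescence near 667 nm with spot signal-to-noise ratio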
# [18] = test system: Noggin (protein binding on small-molecule microarray); experiment: small molecules binding Noggin protein – biochemical, 635/667 nm fluorescence, primary screen (AID 1095); details: 635 nm fluorescence, higher = more signal;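 further: score merges 667 nm feature fluorescence with signal to noise over triplicate slides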
# [19] = target: Neurogenic locus notch homolog protein 3 (Homo sapiens) (UniProt Q9UM47); experiment: small molecules binding NOTCH3 protein – biochemical, 635/667 nm fluorescence, primary screen (AID 1096); details: small-molecule microarray, 635 nm fluorescence, higher = more signal
# [20] = probe aEGFR binding to arrayed compounds – biochemical, biotinylated probe, 635/667 nm fluorescence, primary screen (AID 1097); details: small-molecule microarray, higher = more signal;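 further: probe is a biotinylated anti-EGFR antibody binding compounds printed on slides; score combines fluorescence near 667 nm and signal to noise of each spot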
# Neurogenic locus notch homolog protein 2 (Homo sapiens), sequence (Q04721 whole entry, looked up, canonical isoform): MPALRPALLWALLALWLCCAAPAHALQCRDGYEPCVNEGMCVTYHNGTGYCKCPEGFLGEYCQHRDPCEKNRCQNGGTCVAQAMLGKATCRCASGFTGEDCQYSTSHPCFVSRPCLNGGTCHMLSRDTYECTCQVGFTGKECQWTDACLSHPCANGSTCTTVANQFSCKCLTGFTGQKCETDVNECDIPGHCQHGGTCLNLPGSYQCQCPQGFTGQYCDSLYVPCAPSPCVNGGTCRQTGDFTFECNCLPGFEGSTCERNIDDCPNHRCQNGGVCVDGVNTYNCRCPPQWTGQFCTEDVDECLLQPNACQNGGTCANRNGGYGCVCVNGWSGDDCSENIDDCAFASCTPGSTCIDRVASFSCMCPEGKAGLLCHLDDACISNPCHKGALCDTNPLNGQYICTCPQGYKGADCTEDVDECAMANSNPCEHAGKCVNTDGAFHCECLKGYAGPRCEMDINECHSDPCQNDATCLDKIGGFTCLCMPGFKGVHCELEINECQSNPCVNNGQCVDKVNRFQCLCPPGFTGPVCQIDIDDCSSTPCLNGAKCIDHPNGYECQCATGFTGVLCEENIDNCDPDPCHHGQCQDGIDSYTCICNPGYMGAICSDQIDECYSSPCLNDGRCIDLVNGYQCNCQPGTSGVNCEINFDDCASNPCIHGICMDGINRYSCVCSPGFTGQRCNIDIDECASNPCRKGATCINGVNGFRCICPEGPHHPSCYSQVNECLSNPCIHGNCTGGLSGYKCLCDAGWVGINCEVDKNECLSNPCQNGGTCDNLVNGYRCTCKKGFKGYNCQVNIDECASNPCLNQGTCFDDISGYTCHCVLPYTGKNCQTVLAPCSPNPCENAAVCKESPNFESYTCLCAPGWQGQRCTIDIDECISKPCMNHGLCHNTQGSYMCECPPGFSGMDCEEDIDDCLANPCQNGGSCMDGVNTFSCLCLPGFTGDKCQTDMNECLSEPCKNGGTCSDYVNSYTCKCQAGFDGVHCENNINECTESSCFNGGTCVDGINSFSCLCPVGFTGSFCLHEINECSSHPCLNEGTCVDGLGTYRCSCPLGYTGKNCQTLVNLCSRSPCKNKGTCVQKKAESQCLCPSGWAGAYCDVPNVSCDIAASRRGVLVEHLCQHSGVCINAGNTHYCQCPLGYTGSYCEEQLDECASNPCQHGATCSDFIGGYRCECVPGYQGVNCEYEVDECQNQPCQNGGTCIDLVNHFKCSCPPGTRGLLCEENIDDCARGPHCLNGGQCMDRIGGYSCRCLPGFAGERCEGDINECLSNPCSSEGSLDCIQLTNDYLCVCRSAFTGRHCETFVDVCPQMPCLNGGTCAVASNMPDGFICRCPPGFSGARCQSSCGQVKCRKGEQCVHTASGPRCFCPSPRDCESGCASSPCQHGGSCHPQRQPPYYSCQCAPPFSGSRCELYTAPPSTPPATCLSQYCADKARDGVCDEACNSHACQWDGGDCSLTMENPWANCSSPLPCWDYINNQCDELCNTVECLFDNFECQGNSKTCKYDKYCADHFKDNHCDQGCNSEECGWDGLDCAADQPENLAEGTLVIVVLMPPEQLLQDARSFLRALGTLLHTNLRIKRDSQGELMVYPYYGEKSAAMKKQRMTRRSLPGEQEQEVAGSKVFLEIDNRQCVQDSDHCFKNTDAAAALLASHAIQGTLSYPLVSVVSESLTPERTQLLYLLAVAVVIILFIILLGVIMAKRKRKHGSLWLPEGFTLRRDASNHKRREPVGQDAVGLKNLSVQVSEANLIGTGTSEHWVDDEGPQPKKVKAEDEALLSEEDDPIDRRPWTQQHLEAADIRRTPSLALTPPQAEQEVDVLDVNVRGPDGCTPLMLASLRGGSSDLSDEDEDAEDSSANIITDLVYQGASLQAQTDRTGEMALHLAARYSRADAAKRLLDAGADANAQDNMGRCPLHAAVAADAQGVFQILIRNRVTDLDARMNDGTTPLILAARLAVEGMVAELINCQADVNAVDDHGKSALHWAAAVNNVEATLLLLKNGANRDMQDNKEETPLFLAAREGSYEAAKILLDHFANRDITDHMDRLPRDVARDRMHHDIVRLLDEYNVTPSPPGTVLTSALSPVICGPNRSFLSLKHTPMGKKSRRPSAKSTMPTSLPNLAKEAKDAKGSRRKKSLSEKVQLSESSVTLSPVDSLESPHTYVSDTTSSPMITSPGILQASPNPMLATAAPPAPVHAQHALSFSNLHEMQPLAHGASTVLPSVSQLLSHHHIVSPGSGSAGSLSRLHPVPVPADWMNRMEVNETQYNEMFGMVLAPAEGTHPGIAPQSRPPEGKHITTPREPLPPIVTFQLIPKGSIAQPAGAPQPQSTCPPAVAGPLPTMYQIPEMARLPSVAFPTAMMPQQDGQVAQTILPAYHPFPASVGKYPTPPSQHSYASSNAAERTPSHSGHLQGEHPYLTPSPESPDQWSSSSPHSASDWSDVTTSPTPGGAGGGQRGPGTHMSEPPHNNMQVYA
# Torsin-1A-interacting protein 2 (Homo sapiens), sequence (Q8NFQ8 whole entry, looked up): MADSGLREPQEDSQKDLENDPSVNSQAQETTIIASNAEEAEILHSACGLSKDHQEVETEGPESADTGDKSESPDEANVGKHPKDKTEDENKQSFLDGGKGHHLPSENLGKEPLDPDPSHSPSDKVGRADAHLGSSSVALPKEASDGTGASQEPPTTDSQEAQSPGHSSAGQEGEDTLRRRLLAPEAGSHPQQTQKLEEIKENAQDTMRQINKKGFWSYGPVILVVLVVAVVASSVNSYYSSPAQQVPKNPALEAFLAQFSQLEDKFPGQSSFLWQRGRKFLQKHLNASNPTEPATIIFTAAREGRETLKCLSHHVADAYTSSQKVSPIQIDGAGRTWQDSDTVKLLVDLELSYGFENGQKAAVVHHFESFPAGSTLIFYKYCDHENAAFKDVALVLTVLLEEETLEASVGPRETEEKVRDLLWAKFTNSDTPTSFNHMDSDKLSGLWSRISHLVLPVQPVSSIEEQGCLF
# Pro-neuregulin-1, membrane-bound isoform (Homo sapiens), sequence (Q02297 whole entry, looked up, the tested form may be a part, canonical isoform): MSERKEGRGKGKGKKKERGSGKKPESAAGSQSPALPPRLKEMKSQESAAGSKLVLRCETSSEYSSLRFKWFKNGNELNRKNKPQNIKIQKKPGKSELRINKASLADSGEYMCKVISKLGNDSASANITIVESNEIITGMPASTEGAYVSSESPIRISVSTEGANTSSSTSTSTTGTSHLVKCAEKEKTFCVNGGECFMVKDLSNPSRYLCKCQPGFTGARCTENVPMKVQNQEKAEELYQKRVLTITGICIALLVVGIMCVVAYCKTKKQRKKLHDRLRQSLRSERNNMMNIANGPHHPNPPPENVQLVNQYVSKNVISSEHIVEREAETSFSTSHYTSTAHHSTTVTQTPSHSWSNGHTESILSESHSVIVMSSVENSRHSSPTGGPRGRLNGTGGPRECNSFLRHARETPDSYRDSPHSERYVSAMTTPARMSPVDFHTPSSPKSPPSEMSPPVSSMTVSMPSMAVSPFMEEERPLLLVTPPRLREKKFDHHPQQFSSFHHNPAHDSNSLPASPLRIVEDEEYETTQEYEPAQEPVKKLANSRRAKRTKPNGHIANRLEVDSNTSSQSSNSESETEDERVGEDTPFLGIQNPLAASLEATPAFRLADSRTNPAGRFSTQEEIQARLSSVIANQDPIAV
SMILES,composite z-score [1],composite z-score [2],composite z-score [3],composite z-score [4],composite z-score [5],composite z-score [6],composite z-score [7],z-score [8],composite z-score [9],composite z-score [10],composite z-score [11],z-score [12],z-score [13],z-score [14],composite z-score [15],z-score [16],composite z-score [17],composite z-score [18],composite z-score [19],composite z-score [20]
COc1ccc(NC(=O)O[C@H]2[C@H](OC(=O)Nc3ccccc3)[C@H](OC(=O)Nc3ccccc3)[C@@H](OC)O[C@@H]2CO)cc1,0.474,1,0.338,1.19,1.15,1.61,1.25,-0.742 (inactive),0.803,0.281,1.55,0.855 (inactive),0.887 (inactive),3.25 (inactive),2.66,-0.873 (inactive),0.31,0.691,0.989,0.644
CN(C)C(=O)[C@@]1(Cc2ccccc2CN=[N+]=[N-])N=C(c2ccc(OCCCO)cc2)O[C@H]1c1ccccc1CN=[N+]=[N-],0.262,-0.159,0.222,0.776,1.52,1.64,1.29,-4.01 (inactive),0.457,-0.388,0.88,0.733 (inactive),1.19 (inactive),15.6 (active),2.6,0.0474 (inactive),0.514,-0.586,0.456,0.424
CCOC(=O)C[C@H]1[C@H](OC(=O)c2ccccc2-c2ccccc2)[C@@H](NC(=O)C2CCCCC2)c2cc(OCCCO)ccc2N1C(=O)Cc1ccc(OC)cc1,0.0253,0.154,-0.0636,0.253,0.231,-0.0991,-0.163,0.277 (inactive),0.169,-0.12,0.143,-0.93 (inactive),-0.0289 (inactive),-0.144 (inactive),0.735,-1.05 (inactive),-0.132,0.159,-0.292,-0.139
C=C(C)[C@@H]1CC=C(C(O)C2C=CC3C(=O)N(c4ccccc4)C(=O)C3N2Nc2ccccc2F)CC1 (stereo not given in full),0.264,0.0754,0.195,0.825,1.63,1.94,1.22,-1.51 (inactive),1.84,0.18,1.57,1.59 (inactive),1.09 (inactive),3.06 (inactive),3.64,-1.48 (inactive),0.0865,0.443,1.01,0.11
C=CCC(OC(C)=O)[C@@H]1[C@@H](N(Cc2ccc(-c3cccc(C(F)(F)F)c3)o2)C(=O)c2ccc(C)cc2)c2cc(OCCCO)ccc2N1C(=O)c1ccc2ccccc2c1 (stereo not given in full),-0.302,0.462,0.0002,0.298,-0.204,-0.0678,0.273,0.0925 (inactive),0.0494,0.0749,0.128,0.488 (inactive),0.668 (inactive),0.742 (inactive),0.407,1.14 (inactive),-0.138,0.485,0.313,-0.125
O=C(NCC(F)(F)F)[C@@H]1c2ccccc2C(=O)N(Cc2cc(F)cc(C(F)(F)F)c2)[C@H]1c1ccc(CO)cc1,0.148,-0.823,-0.0996,-0.762,-1,-0.381,1.06,-0.0411 (inactive),-0.317,-0.218,-0.264,0.0042 (inactive),-0.793 (inactive),0.29 (inactive),2.29,0.463 (inactive),-0.0998,-1.08,-1.13,-0.278
C=CCC(OC(C)=O)[C@@H]1[C@@H](N(Cc2cccc3ccccc23)C(=O)c2cccc3ccccc23)c2cc(OCCCO)ccc2N1C(=O)c1ccc(-c2ccccc2)cc1 (stereo not given in full),-0.0699,0.103,-0.105,0.0552,-0.603,0.523,-0.825,-1.66 (inactive),0.234,0.607,0.159,-0.551 (inactive),0.169 (inactive),-0.725 (inactive),0.465,-0.61 (inactive),-0.027,0.163,-0.287,-0.0104
C=CCC(OC(C)=O)[C@@H]1[C@@H](N(Cc2ccc(-c3ccccc3)cc2)C(=O)Cc2ccc(F)cc2)c2cc(OCCCO)ccc2N1C(=O)Cc1ccc(OC)cc1 (stereo not given in full),-0.134,0.132,-0.172,0.295,-0.437,0.0936,-0.438,-0.528 (inactive),0.121,-0.175,-0.712,0.111 (inactive),0.278 (inactive),-0.0946 (inactive),0.311,0.245 (inactive),0.0731,-0.128,-0.241,-0.204
C=CCC(OC(C)=O)[C@@H]1[C@@H](N(Cc2cc3ccccc3o2)C(=O)Cc2ccc(F)cc2)c2cc(OCCCO)ccc2N1C(=O)c1ccc2ccccc2c1 (stereo not given in full),-0.0245,-0.186,-0.116,-0.121,-0.367,-0.32,-0.432,-1.92 (inactive),0.45,-0.0994,-0.381,-0.313 (inactive),0.716 (inactive),-0.538 (inactive),-0.383,-1.07 (inactive),-0.0708,0.437,-0.44,-0.112

# — PubChem BioAssay
